Test results as given in PubChem BioAssay (NCATS).
Inconclusive results are not listed. Unless noted, calls come from the whole dose curve; as a rule, active = well fitted curve in either direction with a large enough effect (not every such curve was filed as active); inconclusive = small, poorly fitted or top-dose-only effect, or another doubt; inactive = flat fitted curve, though single readings scatter.

Tests used:
[1] = AP1 Signaling Pathway (AID 357); conditions: ME-180 AP-1-bla reporter, EGF-induced, beta-lactamase ratio, 5 h; at 17.2 µM (top of the series) unless noted; note: % is set by controls: 0 for no effect and ±100 for the full control effect
How it was run: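 ME-180 cells with beta-lactamase reporter under AP-1 response element, stimulated with EC50 EGF; compounds tested in titration series, 5 h at 37 °C. CCF4 substrate added 2.5 h at room temperature; 460/530 nm emission ratio gave %activity and AC50.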

[2] = Stat Signaling Pathway (AID 446); conditions: ME-180 SIE beta-lactamase reporter, IL-6 stimulated, 5 h; at 17.2 µM (top of the series) unless noted;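 note: ME-180 cervical cancer cells given 40 pM IL-6 alongside compound; SIE-controlled beta-lactamase reporter measured as 460/530 nm FRET emission ratio; % is set by controls: 0 for no effect and ±100 for the full control effect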
How it was run: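 Compound effects on IL-6-induced STAT reporter activity were measured in ME-180 cells. After overnight culture, cells were co-treated with 40 pM IL-6 for 5 hrs before beta-lactamase substrate loading at room temperature.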

[3] = target: Glucocorticoid receptor (Homo sapiens) (UniProt P04150); test: GR-GFP Redistribution (AID 450;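 active = compounds whose dose series gives a full or clear partial fitted curve of increased nuclear translocation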; note: potency is the fitted concentration of half-maximal effect)
Glucocorticoid receptor (Homo sapiens), sequence (P04150 whole entry, looked up): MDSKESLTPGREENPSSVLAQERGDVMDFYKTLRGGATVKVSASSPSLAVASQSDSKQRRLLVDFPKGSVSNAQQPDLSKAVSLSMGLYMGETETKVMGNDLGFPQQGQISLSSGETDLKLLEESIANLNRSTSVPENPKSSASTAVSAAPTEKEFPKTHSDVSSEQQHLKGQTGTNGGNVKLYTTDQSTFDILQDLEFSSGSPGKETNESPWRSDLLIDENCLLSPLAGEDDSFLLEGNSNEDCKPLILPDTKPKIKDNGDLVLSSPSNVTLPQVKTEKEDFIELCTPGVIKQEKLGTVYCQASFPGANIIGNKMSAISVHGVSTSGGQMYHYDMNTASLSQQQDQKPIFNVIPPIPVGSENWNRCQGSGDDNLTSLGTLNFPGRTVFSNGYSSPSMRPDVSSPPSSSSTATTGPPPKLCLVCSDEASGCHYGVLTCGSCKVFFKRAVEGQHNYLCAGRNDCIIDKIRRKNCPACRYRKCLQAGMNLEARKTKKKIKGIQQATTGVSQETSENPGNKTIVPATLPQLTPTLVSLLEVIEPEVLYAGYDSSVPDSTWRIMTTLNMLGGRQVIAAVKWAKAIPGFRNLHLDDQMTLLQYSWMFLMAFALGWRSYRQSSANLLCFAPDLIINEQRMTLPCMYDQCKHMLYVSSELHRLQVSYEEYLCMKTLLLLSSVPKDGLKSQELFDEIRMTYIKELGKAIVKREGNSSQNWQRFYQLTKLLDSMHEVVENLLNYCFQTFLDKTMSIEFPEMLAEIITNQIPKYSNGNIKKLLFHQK

[4] = NFAT Signaling Pathway (AID 444); conditions: Jurkat NFAT-bla M1, carbachol, beta-lactamase ratio, 5 h; at 17.2 µM (top of the series) unless noted;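 note: carbachol stimulus at about its EC50 of 1 µM final; % is set by controls: 0 for no effect and ±100 for the full control effect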
How it was run: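 Read-out: CCF4 FRET ratio (460 nm/530 nm) after 1 h RT dye loading, used for %activity and AC50 from titration series. Cells: Jurkat NFAT-β-lactamase/M1 line, treated with compound plus 1 uM carbachol for 5 h, 37 °C.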

[5] = qHTS Assay for Identification of Small Molecule Agonists for Hypoxia Response Element Signaling Pathway (AID 914; active = well fitted activation curve with a large enough effect in the signal ratio, with a control signal flat, not every such curve was filed as active; the % refers to the signal ratio; note: % of control where 0% means no effect); conditions: ME-180 (cervical carcinoma) HRE-bla reporter, beta-lactamase ratio, CoCl2, 17 h; activation: stronger effect = higher value
How it was run: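 Positive modulation of EC50 CoCl2-induced hypoxia response element signaling is measured in ME-180 cells with a beta-lactamase reporter. Compounds are titrated, incubation runs 17 hours, and %Activity derives from the blue/green ratio.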

C1CCCN(CCCCN2CCCCCC2)CC1
inactive: activity change, negative = inhibition [1] 3.84% | activity, negative = inhibition [2] 16%

CCOC(=O)CSC1=C(C#N)C(c2ccc(OC)cc2)C2=C(CC(C)(C)CC2=O)N1 (configuration not stated)
inactive: activity change, negative = inhibition [1] -15.4% | activity, negative = inhibition [2] -4.41% | Potency [3] > 20.6 µM

Brc1ccc(-c2cnc3n2CCCC3)cc1
inactive: activity change, negative = inhibition [1] 1.22% | activity, negative = inhibition [2] 16.1% | Potency [3] > 20.6 µM

COc1ccc(-c2nn3c(COc4ccccc4)nnc3s2)cc1OC
inactive: activity change, negative = inhibition [1] -9.35% | activity change, negative = inhibition [4] 6.83% | Potency [3] > 20.6 µM | activation [5] -19.3%

CC(=O)c1ccc(O)c(CO)c1
inactive: activity change, negative = inhibition [1] 12.6% | activity change, negative = inhibition [4] -1.78% | Potency [3] > 20.6 µM

CCOC(=O)C1=Nc2ccccc2C1=[N+]=[N-]
inactive: activity change, negative = inhibition [1] -19% | activity, negative = inhibition [2] -23.9% | Potency [3] > 20.6 µM

c1ccc2c(N3CCCCC3)nc(N3CCCCC3)nc2c1
inactive: activity change, negative = inhibition [1] 21.1% | activity, negative = inhibition [2] -3.49% | Potency [3] > 20.6 µM

CN1CCN(C(=O)CSc2nc(-c3cccs3)ccc2C#N)CC1
inactive: activity change, negative = inhibition [1] -11% | activity, negative = inhibition [2] -1.05% | Potency [3] > 20.6 µM

COc1ccc(-c2cc(=O)[nH]c(=O)[nH]2)cc1
inactive: activity change, negative = inhibition [1] 6.12% | activity, negative = inhibition [2] -5.47% | Potency [3] > 20.6 µM

CCOC(=O)c1c2c(c(=S)n(-c3ccccc3)c1N)CCC2
inactive: activity change, negative = inhibition [1] -21.8% | activity, negative = inhibition [2] -15.9% | Potency [3] > 20.6 µM

CC1(C)Cc2c(sc3nc4n(c(=N)c23)CCCCC4)CO1
inactive: activity change, negative = inhibition [1] 19.2% | activity, negative = inhibition [2] 3.32% | Potency [3] > 20.6 µM

CCOC(=O)C1CSc2[nH]c(=O)sc2C1c1ccccc1 (configuration not stated)
inactive: activity change, negative = inhibition [1] 0.248% | activity, negative = inhibition [2] -1.01% | Potency [3] > 20.6 µM

COC(=O)CSc1nc(-c2cccs2)ccc1C#N
inactive: activity change, negative = inhibition [1] -2.59% | activity, negative = inhibition [2] -2.18% | Potency [3] > 20.6 µM

CCOC(=O)c1[nH]c2ccccc2c1N=C(C)N(CC)CC
inactive: activity change, negative = inhibition [1] 4.17% | activity, negative = inhibition [2] 5.19% | Potency [3] > 20.6 µM

CCOc1ccc(C2C=C(c3ccccc3)Nc3ncnn32)cc1 (configuration not stated)
inactive: activity change, negative = inhibition [1] -28.8% | activity, negative = inhibition [2] -2.5% | Potency [3] > 20.6 µM

CC(C)(C)c1cccc(/C=N/O)c1O
inactive: activity change, negative = inhibition [1] -17.8% | activity, negative = inhibition [2] -5.38% | Potency [3] > 20.6 µM

CCOC(=O)N1CC=C2C(C#N)=C(N)C(C#N)(C#N)[C@H](c3cccs3)[C@H]2C1
inactive: activity change, negative = inhibition [1] 6.03% | activity, negative = inhibition [2] -16% | Potency [3] > 20.6 µM

CC1(C)Cc2nc(NCCCO)c(C#N)cc2CO1
inactive: activity change, negative = inhibition [1] -6.96% | activity, negative = inhibition [2] 7.31% | Potency [3] > 20.6 µM

C=CCOC(=O)C(C#N)c1nc2ccccc2nc1N1CCN(c2ccccc2OCC)CC1 (configuration not stated)
inactive: activity change, negative = inhibition [1] 9.88% | activity, negative = inhibition [2] 2.33% | Potency [3] > 20.6 µM
